Rows were chosen to be rich in hits. Some 1.3% of all compounds tested hit in one or more screens of this group.
KCNH2 3.1 inh: KCNH2 3.1 (human) potassium channel inhibition. U2OS KCNH2 3.1, thallium flux FluxOr; stronger effect = lower value. activity change, % (tested at about 1.8 µM). actives 0.95% (n = 340,000). AID 720553;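 active = maximum activity change below -70%; inconclusive = maximum activity change from -70% to -50%; inactive = maximum activity change above -50%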;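 note: thallium influx rate constant from kinetic fluorescence after stimulation buffer; % is set by controls: 0 for no effect and ±100 for the full control effect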
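We transduce U2OS cells with the mutant 3.1 virus, culture them overnight, load FluxOr with Red40 quencher for 45 min, then add stimulation buffer and read kinetically for 2 min to derive a normalized rate constant.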
MBNL1-CUG inh: inhibitors of human MBNL1 binding to CUG repeat RNA | Q9NR56 | TR-FRET MBNL1-His/biotin-(CUG)12 binding, 665/545 ratio | actives 0.036% (n = 280,000) | AID 2675 | Potency, µM (titrated, usually from 57.5 µM), for the others: top-dose activity change, negative = inhibition, most hits filed as inhibitors; active = well fitted inhibition curve with a large enough effect in the signal ratio, with a control signal flat, not every such curve was filed as active; inconclusive = small, poorly fitted or top-dose-only effect, or effect the other way, or a change in a side signal; inactive = no such curve, though single readings can be large or run the other way; the % refers to the signal ratio; note: potency is the fitted concentration of half-maximal effect; % is set by controls: 0 for no effect and ±100 for the full control effect
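MBNL1-His + Biotin-(CUG)12, cpd titration 92 nM–58 uM; Tb anti-His Ab 0.055 ng/ul, SA-XL665 5 nM (final); 60 min RT; ratiometric 665/545 nm, Ex 340 nm; normalized to buffer and full-complex controls.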
TRPV1 potentiator: human TRPV1 potentiation | potentiation, % at 8.33 µM | actives 0.02% (n = 320,000) | Q8NER1 | TRPV1-expressing cells, Fluo-8 calcium influx, capsaicin EC20 potentiation | AID 540277; in the data active = potentiation above about 80%; inconclusive = between about 30% and that limit; note: 0% is about no effect
Target sequence (Q8NER1 whole entry, looked up): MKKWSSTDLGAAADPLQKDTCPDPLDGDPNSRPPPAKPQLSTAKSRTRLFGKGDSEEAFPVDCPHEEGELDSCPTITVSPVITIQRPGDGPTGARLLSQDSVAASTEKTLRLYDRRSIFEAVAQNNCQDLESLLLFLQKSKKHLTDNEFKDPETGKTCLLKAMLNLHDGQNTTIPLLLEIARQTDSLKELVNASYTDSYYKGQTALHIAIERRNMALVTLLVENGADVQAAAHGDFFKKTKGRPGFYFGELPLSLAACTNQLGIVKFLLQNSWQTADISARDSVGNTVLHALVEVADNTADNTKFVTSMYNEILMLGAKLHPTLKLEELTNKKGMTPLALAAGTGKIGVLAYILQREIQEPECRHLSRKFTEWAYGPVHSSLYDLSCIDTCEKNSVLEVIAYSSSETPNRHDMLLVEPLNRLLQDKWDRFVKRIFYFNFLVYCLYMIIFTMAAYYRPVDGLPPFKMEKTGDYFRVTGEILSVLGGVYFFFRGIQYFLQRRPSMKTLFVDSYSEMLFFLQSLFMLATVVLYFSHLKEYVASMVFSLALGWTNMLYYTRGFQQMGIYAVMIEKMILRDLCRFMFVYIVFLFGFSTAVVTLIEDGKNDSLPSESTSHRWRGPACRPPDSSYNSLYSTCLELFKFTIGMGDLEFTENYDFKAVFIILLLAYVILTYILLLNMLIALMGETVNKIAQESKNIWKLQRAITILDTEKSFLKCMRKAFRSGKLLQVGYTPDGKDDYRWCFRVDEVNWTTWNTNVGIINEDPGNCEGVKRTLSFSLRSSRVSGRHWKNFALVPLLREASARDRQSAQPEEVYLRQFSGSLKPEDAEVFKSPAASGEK
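Fluo-8 calcium influx in TRPV1-expressing cells, kinetic read (ex 480/em 520 nm). Compound added and read 3 min for agonist activity, followed by capsaicin at EC20 final and 2 min further read for enhancement.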
TRPV1 agonist: agonists of human vanilloid receptor 1 (TRPV1); Q8NER1; TRPV1-expressing cells, Fluo-8 calcium influx, agonist mode; actives 0.19% (n = 320,000); activation, % at 8.33 µM; in the data active = activation above about 80%; inconclusive = between about 30% and that limit; note: 0% is about no effect
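Cells expressing TRPV1 were dye-loaded with Fluo-8 and read kinetically: 10 s baseline, 3 min after compound (agonist portion), then 2 min after EC20 capsaicin (allosteric enhancer portion). Calcium-bound dye fluorescence at 480/520 nm.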
hERG WT inh: inhibitors of human wildtype KCNH2 potassium channel. Q12809. U2OS, BacMam KCNH2, thallium flux FluxOr; stronger effect = lower value. activity change, % at 1.84 µM. actives 0.37% (n = 340,000). AID 720551;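 active = maximum activity change below -70%; inconclusive = maximum activity change between -70% and -50%; inactive = maximum activity change above -50%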; note: % is set by controls: 0 for no effect and ±100 for the full control effect
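U2OS cells transduced with wild-type KCNH2 virus are loaded with FluxOr dye for 45 min, and thallium flux is measured in kinetic reads before and after stimulation buffer. Rate constants are normalized to DMSO controls.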
An asterisk follows results filed as active; i = inactive; ? = inconclusive; nt = not tested or not shown.

SMILES | KCNH2 3.1 inh | MBNL1-CUG inh | TRPV1 potentiator | TRPV1 agonist | hERG WT inh
COc1ccc(N2CCN(C(=O)c3ccc(COc4ccc([N+](=O)[O-])cc4)o3)CC2)cc1 | -21.3 | ? | 7.7 | 3.4 | 5.0
CCCCCCCC(=O)N/N=C/c1ccc(Br)cc1 | -82.5* | -9.7% | -6.5 | ? | 9.1
CC1Cc2ccccc2N1C(=O)CSc1nnc2c(n1)[nH]c1ccc(F)cc12 (configuration not stated) | -1.8 | -3.9% | -1.5 | 2.7 | -1.0
Cc1ccc(S(=O)(=O)N2CCCCC2)cc1 | 0.9 | -11.4% | -6.5 | -2.4 | 2.2
Cc1cc(OCC(=O)OCC(=O)NCCN2C(=O)CSC2=O)ccc1Cl | -6.8 | nt | 2.6 | 2.9 | 1.6
CC(C)C[C@@H](CSc1ccccc1)N1CCN(CCc2ccccc2)CCC1=O | -100.5* | -12.7% | 0.8 | 6.8 | -77.0*
N#Cc1c(N)nc2c(c1-c1ccc3c(c1)OCO3)CCc1ccccc1-2 | -0.2 | nt | -7.3 | -0.1 | -12.3
CC1(c2ccc([N+](=O)[O-])cc2)NC(=O)N(CC(=O)Nc2cccnc2Cl)C1=O (configuration not stated) | -1.1 | nt | 6.6 | 0.9 | 11.4
OCCN(CCO)CC(O)COc1ccc(Br)cc1 (configuration not stated) | 5.1 | 9.9% | 9.7 | 3.4 | -0.1
CC(C)(C)OC(=O)[C@H](Cc1ccccc1)NC(=O)c1nc[nH]c1C(=O)N[C@@H](Cc1ccccc1)C(=O)OC(C)(C)C | -70.1* | -7.9% | ? | 13.6 | -5.2
CCCN(c1ccc(OCC)cc1)c1ncnc2nc[nH]c12 | -90.3* | -4.9% | 4.2 | -2.8 | -8.3
Cc1csc(NC(C)c2nc3cc(Cl)c(Cl)cc3n2CCCO)n1 (configuration not stated) | -80.1* | nt | nt | nt | -8.8
O=C(NC(c1ccccc1)c1ccccc1)c1cccc(S(=O)(=O)NCc2ccccc2)c1 | -70.9* | 2.7% | 2.6 | 1.4 | -28.1
Cc1cccc(NC(=O)c2ccc(NCCc3ccccc3)c([N+](=O)[O-])c2)c1 | -189.5* | nt | 2.9 | 3.8 | -16.2
CC(C)(C)c1ccc(/C=C/C(=O)Nc2cccnc2)cc1 | 10.0 | 9.8% | -19.5 | 101.4* | -9.5
COC(=O)c1c(NC(=O)C(=O)N2CCOCC2)sc2c1CCCC2 | 23.2 | 11.1% | -26.9 | 87.4* | 4.4
O=S(=O)(Cc1ccccc1)N1CCNCC1 | -2.3 | -8.8% | 7.9 | -1.2 | 0.2
O=C(N/N=C/c1cc(Br)ccc1O)C(=O)Nc1ccccc1OC(F)(F)C(F)F | 8.1 | 0.6% | 9.5 | 5.8 | -262.6*
Cc1ccc(C(=O)c2c3ccc(C(F)(F)F)cc3[n+]([O-])n2CCCC(N)=O)cc1 | -79.2* | nt | 7.3 | ? | 10.5
OC(CNCCc1ccc(C(F)(F)F)cc1)COC(c1ccccc1)c1ccccc1 (configuration not stated) | -74.1* | -3.9% | -23.0 | 16.2 | nt
CCCCCCSc1ccc(-c2nc3ccc(C)cn3c2NCc2ccccc2)cc1OC | -91.4* | nt | 24.1 | ? | -20.5
CCCN1CCC(=O)N([C@H](CO)c2ccccc2)CC1 | 6.1 | -8.8% | -7.1 | 2.5 | -2.8
Nc1c(-c2ccccc2)cnn1-c1ccccc1 | -9.3 | -3.2% | -1.4 | 1.8 | -1.8
CC(C)NC(=O)COc1ccc(S(=O)(=O)N(C)Cc2ccccc2)cc1 | 5.3 | -8.3% | -10.4 | 8.7 | 0.6
COC(=O)[C@@]1(Cc2ccccc2)[C@H]2C(=O)N(C)C(=O)[C@H]2[C@H]2CN=C(SC)N21 | 0.3 | nt | nt | nt | 2.9
SMILES | KCNH2 3.1 inh | MBNL1-CUG inh | TRPV1 potentiator | TRPV1 agonist | hERG WT inh
COc1ccc(C[C@H]2CN3C(=NC[C@@H]3Cc3ccc(O)cc3)N2CCNC(=O)c2ccc(C)c(Br)c2)cc1 | -0.3 | -7.9% | 16.2 | 0.7 | -81.4*
CC(=O)Nc1ccc(Sc2ncccc2C(=O)Nc2cc(Cl)cc(Cl)c2)cn1 | -7.2 | -2.2% | 7.8 | -1.5 | -11.2
Cc1c(NC(=S)NC(=O)c2ccc(COc3ccccc3)cc2)cccc1C(=O)O | 17.0 | 5.0% | 5.3 | 1.4 | -231.2*
COc1cccc(NC(=O)CN2C(=O)CSc3nc(C)cc(C)c32)c1 | -7.0 | 5.5% | 1.9 | -2.3 | -4.0
NC(=O)[C@H]1CC2(CC(c3cccc(NC(=O)COc4ccc(Cl)cc4)c3)=NO2)CN1C(=O)c1ccc(Cl)cc1 (some centres not stated) | -91.0* | 15.1% | -17.0 | 2.2 | -43.5
Cc1ccc(C(=O)c2c3ccc(C(F)(F)F)cc3[n+]([O-])n2CCCN)cc1 | -84.7* | nt | 9.4 | -3.3 | -39.8
OCCNCc1ccc(OCc2ccc(Cl)cc2Cl)cc1 | -83.7* | -6.6% | 6.4 | 1.9 | 14.8
Fc1ccc(-n2cc(CNCCc3cccnc3)c(-c3ccccc3Cl)n2)cc1 | -73.6* | 1.7% | -12.3 | 22.7 | 70.5
CCc1ccc2[nH]c(=O)c(CN(Cc3nnnn3C3CCCC3)C3CCCCC3)cc2c1 | -189.3* | 16.8% | -1.8 | ? | -9.7
CCN(CC(=O)Nc1cccc(F)c1)CC(=O)Nc1ccccc1OC | 3.3 | 0.4% | -9.9 | 16.7 | 11.5
COc1ccc(NC2CCCN(C(=O)COc3ccc(C)cc3)C2)cc1 (configuration not stated) | -1.8 | -11.8% | -0.3 | ? | 3.0
Cc1ccc(C(=O)N/C(=C\c2ccc(-c3cccc([N+](=O)[O-])c3)o2)C(=O)NCCCN(C)C)cc1 | -32.9 | ? | 13.8 | -2.9 | -19.0
CS(=O)(=O)NCCSCc1ccccc1 | -12.6 | 2.5% | -7.8 | -2.0 | -3.5
CC1=C(C(=O)Nc2ccccc2C)C(c2ccc[nH]2)n2ncnc2N1 (configuration not stated) | nt | nt | 5.1 | 3.2 | nt
CCC[C@H](CN[C@@H](CNC)[C@H](C)O)NCCc1ccc(OC)cc1 | 21.3 | -2.2% | -15.7 | -0.5 | 12.0
CCC(=O)c1cc(F)c(N2CCN(C(=O)Cc3ccccc3)CC2)cc1C | 3.0 | 0.7% | -8.3 | 90.6* | -7.4
O=[N+]([O-])c1cc(-c2n[nH]c(-c3ccccc3)n2)cc([N+](=O)[O-])c1 | -78.0* | ? | 0.1 | -0.7 | 1.4
Oc1cccc(/C=N/Nc2cc(N3CCOCC3)nc(N3CCOCC3)n2)c1 | -0.2 | nt | -28.8 | 93.1* | -3.5
Cc1noc(C)c1CSc1nc2[nH]ncc2c(=O)n1-c1ccccc1 | -17.6 | -3.2% | 14.8 | -4.2 | 13.7

Compound activity: PubChem, National Center for Advancing Translational Sciences (NCATS)
